Test results published in PubChem BioAssay (NCI).
The panel holds about 83,000 compounds, 20% with a hit somewhere; the sample as a whole holds those more often.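 Negative percent growth values reflect cell death: -40 means 40% of the cells present at the start died, and -100 means all died.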 Activity calls are given as the source filed them. How the source made its calls: active means growth percent below 10; inactive means the rest.

Experiments:
Experiment in all cases: NCI-60 one-dose screen, 48 h (100 = growth as untreated, 0 = no growth, -100 = all killed)
Conditions in all cases: 10 µM unless noted
SK-MEL-2 melanoma = tested on: SK-MEL-2 melanoma
EKVX NSCLC = tested on: EKVX NSCLC
SN12C renal = tested on: SN12C renal
UO-31 renal = tested on: UO-31 renal
TK-10 renal = tested on: TK-10 renal
ACHN renal = tested on: ACHN renal
CAKI-1 renal = tested on: CAKI-1 renal
A498 renal = tested on: A498 renal
CCRF-CEM leukemia = tested on: CCRF-CEM leukemia
MOLT-4 leukemia = tested on: MOLT-4 leukemia
SR leukemia = tested on: SR leukemia
RPMI-8226 leukemia = tested on: RPMI-8226 leukemia
OVCAR-8 ovarian = tested on: OVCAR-8 ovarian
OVCAR-5 ovarian = tested on: OVCAR-5 ovarian
OVCAR-4 ovarian = tested on: OVCAR-4 ovarian
SK-OV-3 ovarian = tested on: SK-OV-3 ovarian
IGROV1 ovarian = tested on: IGROV1 ovarian
OVCAR-3 ovarian = tested on: OVCAR-3 ovarian
HS 578T breast = tested on: HS 578T breast
NCI/ADR-RES ovarian = tested on: NCI/ADR-RES ovarian

Measured: growth

C=C1CCC2C3(C)COC(c4ccccc4)OC3CCC2(C)C1CC(NCc1ccccc1)C1=CCOC1=O (stereo not given)
inactive: SK-MEL-2 melanoma 101% | EKVX NSCLC 73.8% | SN12C renal 79.4% | UO-31 renal 56.7% | TK-10 renal 76% | ACHN renal 86.4% | CAKI-1 renal 58.1% | A498 renal 76.6% | CCRF-CEM leukemia 101% | MOLT-4 leukemia 61.1% | SR leukemia 68.6% | RPMI-8226 leukemia 34.1% | OVCAR-8 ovarian 82.9% | OVCAR-5 ovarian 87.5% | OVCAR-4 ovarian 82.8% | SK-OV-3 ovarian 79.9% | IGROV1 ovarian 90.6% | OVCAR-3 ovarian 83% | HS 578T breast 78% | NCI/ADR-RES ovarian 77.7%

O=C(CSc1nc2ccccc2c(=O)[nH]1)NCCN1CCCCC1
inactive: SK-MEL-2 melanoma 92.5% | EKVX NSCLC 93.7% | SN12C renal 96.4% | UO-31 renal 78.6% | TK-10 renal 94.9% | ACHN renal 103% | CAKI-1 renal 82.4% | A498 renal 105% | CCRF-CEM leukemia 98.5% | MOLT-4 leukemia 103% | SR leukemia 90.9% | RPMI-8226 leukemia 100% | OVCAR-8 ovarian 97.7% | OVCAR-5 ovarian 94.2% | OVCAR-4 ovarian 98.8% | SK-OV-3 ovarian 107% | IGROV1 ovarian 104% | OVCAR-3 ovarian 105% | HS 578T breast 94.1% | NCI/ADR-RES ovarian 102%

NS(=O)(=O)c1ccc(N=Nc2c(O)n(CC(=O)Nc3ccccc3)c3ccccc23)cc1
active: CAKI-1 renal 7.36% | MOLT-4 leukemia 7.09%
inactive: SK-MEL-2 melanoma 42.7% | EKVX NSCLC 38.4% | SN12C renal 52.7% | UO-31 renal 31.1% | TK-10 renal 84% | ACHN renal 11% | A498 renal 60% | CCRF-CEM leukemia 50.2% | SR leukemia 18.5% | RPMI-8226 leukemia 42.7% | OVCAR-8 ovarian 11.3% | OVCAR-5 ovarian 74.5% | OVCAR-4 ovarian 57.3% | SK-OV-3 ovarian 25.2% | IGROV1 ovarian 38.9% | OVCAR-3 ovarian 20.8% | HS 578T breast 52% | NCI/ADR-RES ovarian 64.3%

COc1c(F)ccc(C(=O)Nc2ccc3nc(NC(=O)C4CCCN(S(=O)(=O)c5ccc(C#N)cc5)C4)sc3c2)c1F (stereo not given)
inactive: SK-MEL-2 melanoma 97.1% | EKVX NSCLC 96.2% | SN12C renal 94.6% | UO-31 renal 68.8% | TK-10 renal 112% | ACHN renal 97.4% | CAKI-1 renal 90.6% | A498 renal 101% | CCRF-CEM leukemia 92.2% | MOLT-4 leukemia 62.4% | SR leukemia 74.4% | RPMI-8226 leukemia 70.1% | OVCAR-8 ovarian 111% | OVCAR-5 ovarian 103% | OVCAR-4 ovarian 86.3% | SK-OV-3 ovarian 103% | IGROV1 ovarian 97.1% | OVCAR-3 ovarian 102% | HS 578T breast 79.1% | NCI/ADR-RES ovarian 96.1%

CC1[C@H]2[C@H](C[C@H]3[C@@H]4CC=C5c6sc(Nc7ccccc7F)nc6CC[C@]5(C)[C@H]4CC[C@@]32C)O[C@]12CC[C@@H](C)CO2 (stereo not given in full)
active: SK-MEL-2 melanoma -83% | EKVX NSCLC -52.5% | SN12C renal -69.4% | UO-31 renal -93.1% | TK-10 renal -60.2% | ACHN renal -75.4% | CAKI-1 renal -82.2% | CCRF-CEM leukemia -21.5% | MOLT-4 leukemia -16.2% | SR leukemia 4.49% | RPMI-8226 leukemia -16.2% | OVCAR-8 ovarian -83.4% | OVCAR-5 ovarian -67.1% | OVCAR-4 ovarian -42.9% | SK-OV-3 ovarian -19.5% | IGROV1 ovarian -37.6% | OVCAR-3 ovarian -74.3% | HS 578T breast -16.1% | NCI/ADR-RES ovarian -33.9%
inactive: A498 renal 17.5%

O=C(COc1ccc2c(c1)CCCC(=O)N2)NCc1ccccc1
inactive: SK-MEL-2 melanoma 87.1% | EKVX NSCLC 95.2% | SN12C renal 108% | UO-31 renal 84.7% | TK-10 renal 110% | ACHN renal 103% | CAKI-1 renal 92.7% | A498 renal 94.6% | CCRF-CEM leukemia 78% | MOLT-4 leukemia 80.6% | SR leukemia 27.6% | RPMI-8226 leukemia 94.9% | OVCAR-8 ovarian 99.5% | OVCAR-5 ovarian 101% | OVCAR-4 ovarian 92% | SK-OV-3 ovarian 89.5% | IGROV1 ovarian 111% | OVCAR-3 ovarian 85.4% | HS 578T breast 94.2% | NCI/ADR-RES ovarian 80.2%

COc1ccc2[nH]cc(-c3nnc(N)nc3-c3cn(C)c4ncc(Br)cc34)c2c1
inactive: SK-MEL-2 melanoma 61.1% | EKVX NSCLC 88.7% | SN12C renal 60.2% | UO-31 renal 49.4% | TK-10 renal 46.3% | ACHN renal 50.8% | CAKI-1 renal 43.9% | A498 renal 45.5% | CCRF-CEM leukemia 66.8% | MOLT-4 leukemia 56.6% | SR leukemia 49.6% | RPMI-8226 leukemia 74.5% | OVCAR-8 ovarian 75.8% | OVCAR-5 ovarian 84.8% | OVCAR-4 ovarian 69.1% | SK-OV-3 ovarian 95.2% | IGROV1 ovarian 58.4% | OVCAR-3 ovarian 65.7% | HS 578T breast 55.7% | NCI/ADR-RES ovarian 83.5%

Cn1cc(-c2cc3nc(-c4cn(C)c5ncc(Br)cc45)cc(N)n3n2)c2ccccc21
active: SK-MEL-2 melanoma -73.6% | EKVX NSCLC -44.2% | SN12C renal -82.2% | UO-31 renal -36.3% | TK-10 renal -32.8% | ACHN renal -45.9% | CAKI-1 renal 1.08% | A498 renal -24.3% | CCRF-CEM leukemia -23.9% | MOLT-4 leukemia -42% | SR leukemia -20.7% | RPMI-8226 leukemia -2.62% | OVCAR-8 ovarian -10.9% | OVCAR-5 ovarian -49.5% | SK-OV-3 ovarian -24% | IGROV1 ovarian -23.8% | OVCAR-3 ovarian -18.5% | HS 578T breast -19.7% | NCI/ADR-RES ovarian -23.5%
inactive: OVCAR-4 ovarian 20%

COc1cc(C2CC(c3ccc(S(=O)(=O)NCCNc4nc(Nc5ccc(F)cc5)nc(N(C)C)n4)cc3)=Nc3c(N)nc(N)nc3N2)cc(OC)c1OC (stereo not given)
inactive: SK-MEL-2 melanoma 90.8% | EKVX NSCLC 87.3% | SN12C renal 83.9% | UO-31 renal 86.1% | TK-10 renal 95.4% | ACHN renal 96.8% | CAKI-1 renal 90.4% | A498 renal 86.8% | CCRF-CEM leukemia 33.8% | MOLT-4 leukemia 34.4% | SR leukemia 36.1% | RPMI-8226 leukemia 24.8% | OVCAR-8 ovarian 93.1% | OVCAR-5 ovarian 98.4% | OVCAR-4 ovarian 85.6% | SK-OV-3 ovarian 110% | IGROV1 ovarian 81.7% | OVCAR-3 ovarian 93.6% | HS 578T breast 76.5% | NCI/ADR-RES ovarian 95.6%

COc1c(F)ccc(C(=O)Nc2ccc3nc(NC(=O)C4CCCN(S(=O)(=O)c5ccc(Br)s5)C4)sc3c2)c1F (stereo not given)
inactive: SK-MEL-2 melanoma 81.8% | EKVX NSCLC 81.2% | SN12C renal 85.9% | UO-31 renal 77.6% | TK-10 renal 116% | ACHN renal 77.2% | CAKI-1 renal 82.6% | A498 renal 104% | CCRF-CEM leukemia 75% | MOLT-4 leukemia 48.5% | SR leukemia 44.3% | RPMI-8226 leukemia 46.7% | OVCAR-8 ovarian 94.9% | OVCAR-5 ovarian 105% | OVCAR-4 ovarian 67.9% | SK-OV-3 ovarian 109% | IGROV1 ovarian 81.5% | OVCAR-3 ovarian 85.8% | HS 578T breast 58.8% | NCI/ADR-RES ovarian 84.8%

Cc1nc(Nc2ccccn2)sc1C(=O)CC(SCC(=O)Nc1ccc(Cl)cc1)c1ccccc1F (stereo not given)
active: SK-MEL-2 melanoma -27.1% | SN12C renal -15.1% | TK-10 renal 6.79% | RPMI-8226 leukemia 7.34% | OVCAR-8 ovarian -35.8% | OVCAR-5 ovarian -41.2% | SK-OV-3 ovarian 8.74% | OVCAR-3 ovarian -13.5% | HS 578T breast 4.29% | NCI/ADR-RES ovarian -18%
inactive: EKVX NSCLC 36.5% | UO-31 renal 30.3% | ACHN renal 24.6% | CAKI-1 renal 15.3% | A498 renal 45.3% | CCRF-CEM leukemia 12.4% | MOLT-4 leukemia 23.7% | SR leukemia 12.6% | OVCAR-4 ovarian 42.5% | IGROV1 ovarian 20.4%

Brc1ccc(-c2n(Cc3ccc4ccccc4c3)c(-c3ccccc3)c(-c3ccccc3)[n+]2Cc2ccc3ccccc3c2)cc1
active: SK-MEL-2 melanoma -90.1% | EKVX NSCLC -86.7% | SN12C renal -85.4% | UO-31 renal -79% | TK-10 renal -92.5% | ACHN renal -100% | CAKI-1 renal -97% | A498 renal -94% | CCRF-CEM leukemia -10.5% | MOLT-4 leukemia -5.89% | SR leukemia -36.8% | RPMI-8226 leukemia -38% | OVCAR-8 ovarian -77.4% | OVCAR-5 ovarian -100% | OVCAR-4 ovarian -83.3% | SK-OV-3 ovarian -96.7% | IGROV1 ovarian -81.7% | OVCAR-3 ovarian -79% | HS 578T breast -46.3% | NCI/ADR-RES ovarian -78.2%

Cc1ccc(S(=O)(=O)c2nc(S(=O)(=O)c3ccc(C)cc3)c(Cl)s2)cc1
inactive: SK-MEL-2 melanoma 42.5% | A498 renal 122% | MOLT-4 leukemia 16.6% | OVCAR-5 ovarian 31.6% | SK-OV-3 ovarian 133% | IGROV1 ovarian 44.8% | HS 578T breast 86.5% | NCI/ADR-RES ovarian 29.5%
active: EKVX NSCLC 0.151% | SN12C renal -20.5% | UO-31 renal -6.4% | TK-10 renal -50.4% | ACHN renal -92.3% | CAKI-1 renal -75.8% | CCRF-CEM leukemia 5.23% | SR leukemia 3.18% | RPMI-8226 leukemia -32.7% | OVCAR-8 ovarian 9.84% | OVCAR-4 ovarian -26.1% | OVCAR-3 ovarian -87.5%

CCCSc1nc(Nc2ccc(S(N)(=O)=O)cc2)c(C#N)c(-c2ccc(Cl)cc2)n1
inactive: SK-MEL-2 melanoma 67.9% | EKVX NSCLC 50.6% | CCRF-CEM leukemia 81.4% | MOLT-4 leukemia 50.4% | SR leukemia 18.5% | RPMI-8226 leukemia 11.2% | OVCAR-8 ovarian 15.2% | OVCAR-5 ovarian 61.1% | IGROV1 ovarian 43% | OVCAR-3 ovarian 31.7% | HS 578T breast 12.5% | NCI/ADR-RES ovarian 26.8%
active: SN12C renal -16.2% | UO-31 renal -68.6% | TK-10 renal -16.4% | ACHN renal -66.8% | CAKI-1 renal -54.5% | A498 renal -41.8% | OVCAR-4 ovarian 7.47% | SK-OV-3 ovarian -32.6%

O=C(C1=CNC(=S)NC1c1ccc(O)cc1)c1cc2ccccc2oc1=O (stereo not given)
inactive: SK-MEL-2 melanoma 101% | EKVX NSCLC 107% | SN12C renal 99.3% | UO-31 renal 72.4% | TK-10 renal 130% | ACHN renal 108% | CAKI-1 renal 87.6% | A498 renal 139% | CCRF-CEM leukemia 92% | MOLT-4 leukemia 94.1% | SR leukemia 75.5% | RPMI-8226 leukemia 88.7% | OVCAR-8 ovarian 100% | OVCAR-5 ovarian 109% | OVCAR-4 ovarian 96.1% | SK-OV-3 ovarian 93.2% | IGROV1 ovarian 108% | OVCAR-3 ovarian 101% | HS 578T breast 97.8% | NCI/ADR-RES ovarian 106%
